Measurements taken from PubChem BioAssay AID624040 (The Scripps Research Institute Molecular Screening Center, 2012).
Among all 360,000 compounds or so, about 2,100 (0.58%) were called active.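 How the source made its calls: active means inhibition above a per-plate cutoff, the mean of that plate's test compounds plus 3 SD (cut at about 27% in these data); inactive means the rest.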 Many of the other results were omitted from the sample, so actives are more common in it than they were.

molecular target: Muscarinic acetylcholine receptor M5 (Homo sapiens) (UniProt P08912); experiment: human M5 muscarinic receptor antagonists, primary screen, CHO cells, Fluo-8 calcium fluorescence (AID 624040); details: CHO-hM5 cells, ACh EC80, at 3 µM, stronger effect = higher value;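 further: 0% = acetylcholine EC80 with DMSO and 100% = DMSO without agonist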
Sequence (P08912 whole entry, looked up): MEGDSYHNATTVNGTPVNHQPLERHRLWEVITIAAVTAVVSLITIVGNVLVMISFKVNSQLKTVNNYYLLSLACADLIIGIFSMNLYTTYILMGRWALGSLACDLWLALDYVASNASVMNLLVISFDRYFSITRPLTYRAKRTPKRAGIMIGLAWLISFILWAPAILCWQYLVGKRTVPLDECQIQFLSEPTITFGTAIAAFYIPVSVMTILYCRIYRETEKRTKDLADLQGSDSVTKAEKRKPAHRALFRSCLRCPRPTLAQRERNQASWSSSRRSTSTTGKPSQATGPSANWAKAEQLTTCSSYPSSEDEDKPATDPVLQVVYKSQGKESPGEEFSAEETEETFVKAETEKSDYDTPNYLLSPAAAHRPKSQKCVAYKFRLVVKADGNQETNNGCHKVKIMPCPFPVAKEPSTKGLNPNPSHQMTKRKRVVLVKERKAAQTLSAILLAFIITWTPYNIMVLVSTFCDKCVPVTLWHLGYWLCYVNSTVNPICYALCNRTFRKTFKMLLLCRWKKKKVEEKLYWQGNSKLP

inhibition, inactive:
COc1ccc(-c2[nH]ncc2CN(C)Cc2cccnc2)c(F)c1 -5.23%
Cc1cc(-c2ccc(S(=O)(=O)N3CCc4ccccc4C3)s2)on1 5.38%
O=C(Cc1ccc(S(=O)(=O)N2CCOCC2)s1)NCCOc1ccccc1F -4.35%
CCN(CC)S(=O)(=O)c1ccc(N(C)CCc2ccc(OC)c(OC)c2)nc1 3.43%
OC(C#CCN1CCOCC1)(c1ccccc1)C1CCCCC1 (stereo unspecified) 7.29%
CCN(CC(=O)Nc1ccccc1C(=O)NC1CC1)Cc1cccs1 -5.91%
COc1ccc(NC(=O)COC(=O)c2ccc(NS(=O)(=O)/C=C/c3ccccc3)cc2)cc1 14.2%
Cc1ccc(S(=O)(=O)NCCC(=O)NC2CCN(Cc3ccccc3)CC2)cc1 6.57%
CC1(C)Cc2nc3sc4c(SCC(=O)NC(c5ccccc5)c5ccccc5)ncnc4c3cc2CO1 -8.35%
COc1cccc(COC(=O)C2CCN(S(=O)(=O)c3ccc(Cl)cc3)CC2)c1OC 10.6%
C[C@H](NC(=O)c1[nH]cnc1C(=O)Nc1nccs1)c1ccccc1 11.9%
CC(=O)OCC(COC(C)=O)OC(C)=O -2.99%
O=C(COC(=O)c1cccnc1Cl)Nc1ccc(S(=O)(=O)N2CCOCC2)cc1 13.3%
CCCCOC(=O)c1ccc(NC(c2ccc(C)cc2)P(=O)(OC)OC)cc1 (stereo unspecified) 8.39%
CCOc1ccc(C(=O)Nc2ccc(S(=O)(=O)Nc3cc(C)on3)cc2)cc1 7.9%
CC(=O)N1CCN(Cc2cc(=O)oc3cc(C)ccc23)CC1 -1.45%
Cc1nc(C)c(C(=O)N(c2ccc(C)c(C)c2)C(C(=O)NCc2ccco2)c2ccccc2)s1 (stereo unspecified) 2.62%
CC(=O)c1ccc(S(=O)(=O)Nc2ccc(C(=O)NCC(c3ccccc3)N(C)C)cc2)cc1 (stereo unspecified) 0.82%
COc1ccc(-c2cc3nc(C)c(CCC(=O)NC(C)CCc4ccco4)c(C)n3n2)c(OC)c1 (stereo unspecified) -13.5%
CCC(=O)N1CCN=C1SCc1ccc(F)cc1 5.93%
CC(C)c1ccc(/C=C2\NC(=O)NC2=O)cc1 -18.6%
CCC(C)(C)NC(=O)CN(C(=O)C(=O)Nc1ccc2c(c1)OCCO2)C(C)(C)CC 1.43%
Cc1ccc(N2C(=O)C3C(c4ccccc4)(C2=O)C3(c2ccccc2)c2ccccc2)cc1 (stereo unspecified) 15.6%
CCCC(=O)N1CCC1(C)C(=O)Nc1ccc(-n2cncn2)cc1 (stereo unspecified) -3.91%
COc1cccc(N(CC(=O)NCc2ccccc2)C(=O)CCC(=O)Nc2nccs2)c1 9.51%
COc1ccc(C(c2nnnn2C2CCCCC2)N2CCN(c3ccccc3F)CC2)cc1 (stereo unspecified) -15.7%
COc1ccccc1OCCNC(=O)CCNC(=O)c1ccccc1Cl 17.2%
CCOc1ccc(CN(Cc2ccco2)S(=O)(=O)c2ccc(-n3cnnn3)c(OC)c2)cc1 4.28%
CC(=O)Oc1ccc(C(=O)Nc2nccs2)cc1 -0.3%
CCOc1ncccc1C(=O)OCC(=O)NC1CC1 10.6%
Cc1ccc(S(=O)(=O)N2CCC(C(=O)N3CCCCCCC3)CC2)cc1 1.57%
COc1ccc(-n2nnc3c(=O)n(CC(=O)OCc4ccccc4)cnc32)cc1 4.49%
O=S(=O)(NCCc1ccc(Cl)cc1)c1cccs1 2.77%
CSCCC(NC(=O)COc1ccccc1)C(=O)Nc1ccc(C)cc1 (stereo unspecified) 0.42%
COc1ccc(CN(C)C(=O)Cc2ccsc2)c(OC)c1OC 6.37%
CCOC(=O)C(CO)NC(=O)C1(NC(C)=O)CCCC1 (stereo unspecified) 5.55%
COc1ccc(NC(=O)CC(NC(C)c2ccccc2)C(=O)O)cc1 (stereo unspecified) 4.75%

inhibition, active:
CCOc1cc(C(C(=O)NCC2CCCO2)N(C(=O)Cn2nnc3ccccc32)c2cccc(OC)c2)ccc1O (stereo unspecified) 31.8%
CC(C)CN(C(=O)Cn1c(=O)cnc2ccccc21)C1CCS(=O)(=O)C1 (stereo unspecified) 99.6%
CCN1CCN(c2ccc([N+](=O)[O-])cc2C(=O)c2ccc(Cl)cc2)CC1 78.8%
CN(C)CC/C=C1\c2ccccc2CSc2ccccc21 99.1%
OC(c1ccccc1)(c1ccccc1)C1CCN(CCCOc2ccccc2)CC1 97.1%
O=C(Nc1ccc(Cl)cn1)Nc1cccs1 31.8%
Clc1ccc(C[n+]2cc(-c3ccc(Cl)cc3)n3c2CCC3)cc1 32.4%
CC1(C)CC(N2CCN(C(c3ccccc3)c3ccccc3)CC2)=CC(=[N+]2CCCCC2)C1 31.9%
CC(=O)OC(C)C[N+](C)(C)C (stereo unspecified) 95.7%
